Targets with a hit are over-represented here; the source holds about 7,900 in all. About 0.6% of all pairs of compound and target were hits.
These targets were tested with CCn1cc(-c2ccnc3[nH]c(-c4cccc(CN(C)C)c4)cc23)c(-c2ccc(NC(=O)N(C)C)cc2)n1 (assay: log2 fold change, soluble protein after heating vs DMSO (PISA); higher = thermal stabilisation; K562 cells, 10 uM, 30 min; active = over 0.2 and 3.5 SD of the protein, either way, in both replicates (recomputed)).
Procedure, shortened: (§1)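 K562 cells (2×10^6 cells/mL) were treated with 10 μM compound for 30 min, and aliquots were heated for 3 min over 48°C-58°C. Pooled aliquots were extracted in PBS with 0.5% NP-40 at 4°C, and the supernatant after 21,000xg for 90 min was measured by TMTpro 16plex LC-MS/MS with channel sums equalised. Reported thermal stability, relative to control samples and from duplicates, is a log2 fold change.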

Sequence of UniProt O94979 (O94979 whole entry, looked up): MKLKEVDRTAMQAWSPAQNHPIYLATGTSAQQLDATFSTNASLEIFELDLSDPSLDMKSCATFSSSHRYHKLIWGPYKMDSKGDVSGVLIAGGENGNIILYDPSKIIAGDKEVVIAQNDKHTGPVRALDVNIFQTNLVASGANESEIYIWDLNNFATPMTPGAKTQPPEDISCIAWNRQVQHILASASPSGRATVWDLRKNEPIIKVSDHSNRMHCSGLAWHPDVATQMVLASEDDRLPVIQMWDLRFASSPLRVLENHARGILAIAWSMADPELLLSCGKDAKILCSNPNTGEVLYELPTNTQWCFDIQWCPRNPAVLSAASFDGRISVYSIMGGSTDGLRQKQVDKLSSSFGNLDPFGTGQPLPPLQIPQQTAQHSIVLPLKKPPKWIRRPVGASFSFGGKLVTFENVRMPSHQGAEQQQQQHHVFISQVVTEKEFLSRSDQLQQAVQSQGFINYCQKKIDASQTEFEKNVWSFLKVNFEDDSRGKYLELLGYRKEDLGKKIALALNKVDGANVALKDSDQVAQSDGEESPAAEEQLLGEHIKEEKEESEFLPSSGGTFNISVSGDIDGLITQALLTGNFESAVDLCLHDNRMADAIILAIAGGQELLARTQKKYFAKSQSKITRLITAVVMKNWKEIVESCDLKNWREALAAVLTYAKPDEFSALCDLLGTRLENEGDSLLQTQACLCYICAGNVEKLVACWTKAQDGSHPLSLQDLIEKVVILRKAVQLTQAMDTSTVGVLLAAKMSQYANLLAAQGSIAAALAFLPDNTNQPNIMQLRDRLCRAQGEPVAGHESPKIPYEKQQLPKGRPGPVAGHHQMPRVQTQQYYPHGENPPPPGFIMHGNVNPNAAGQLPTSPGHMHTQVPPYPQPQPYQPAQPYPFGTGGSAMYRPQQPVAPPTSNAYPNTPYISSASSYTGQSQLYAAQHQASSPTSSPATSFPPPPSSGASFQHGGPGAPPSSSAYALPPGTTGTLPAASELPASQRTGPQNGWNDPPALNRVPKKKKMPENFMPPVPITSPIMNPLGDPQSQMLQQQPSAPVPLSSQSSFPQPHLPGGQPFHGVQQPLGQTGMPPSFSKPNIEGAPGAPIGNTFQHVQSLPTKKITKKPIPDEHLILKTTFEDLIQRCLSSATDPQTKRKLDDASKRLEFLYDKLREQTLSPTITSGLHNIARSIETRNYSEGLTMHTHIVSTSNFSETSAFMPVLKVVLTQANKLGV
Sequence of UniProt Q13546 (Q13546 whole entry, looked up): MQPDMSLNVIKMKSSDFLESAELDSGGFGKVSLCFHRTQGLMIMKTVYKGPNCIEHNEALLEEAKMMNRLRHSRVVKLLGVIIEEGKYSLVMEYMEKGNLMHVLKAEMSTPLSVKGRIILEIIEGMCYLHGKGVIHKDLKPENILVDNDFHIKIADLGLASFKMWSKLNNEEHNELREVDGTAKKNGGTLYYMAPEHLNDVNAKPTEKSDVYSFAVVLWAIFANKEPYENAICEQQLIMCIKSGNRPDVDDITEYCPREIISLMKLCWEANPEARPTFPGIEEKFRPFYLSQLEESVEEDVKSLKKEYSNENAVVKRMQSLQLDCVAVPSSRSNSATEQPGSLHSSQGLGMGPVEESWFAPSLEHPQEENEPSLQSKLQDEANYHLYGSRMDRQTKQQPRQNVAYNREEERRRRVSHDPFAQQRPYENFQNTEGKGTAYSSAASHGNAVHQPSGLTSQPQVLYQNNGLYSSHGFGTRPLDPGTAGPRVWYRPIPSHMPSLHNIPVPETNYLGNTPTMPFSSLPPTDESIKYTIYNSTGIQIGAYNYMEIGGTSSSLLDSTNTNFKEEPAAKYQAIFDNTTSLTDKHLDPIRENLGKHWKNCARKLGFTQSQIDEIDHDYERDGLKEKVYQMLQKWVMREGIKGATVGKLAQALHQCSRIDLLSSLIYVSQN
Sequence of UniProt Q15436 (Q15436 whole entry, looked up): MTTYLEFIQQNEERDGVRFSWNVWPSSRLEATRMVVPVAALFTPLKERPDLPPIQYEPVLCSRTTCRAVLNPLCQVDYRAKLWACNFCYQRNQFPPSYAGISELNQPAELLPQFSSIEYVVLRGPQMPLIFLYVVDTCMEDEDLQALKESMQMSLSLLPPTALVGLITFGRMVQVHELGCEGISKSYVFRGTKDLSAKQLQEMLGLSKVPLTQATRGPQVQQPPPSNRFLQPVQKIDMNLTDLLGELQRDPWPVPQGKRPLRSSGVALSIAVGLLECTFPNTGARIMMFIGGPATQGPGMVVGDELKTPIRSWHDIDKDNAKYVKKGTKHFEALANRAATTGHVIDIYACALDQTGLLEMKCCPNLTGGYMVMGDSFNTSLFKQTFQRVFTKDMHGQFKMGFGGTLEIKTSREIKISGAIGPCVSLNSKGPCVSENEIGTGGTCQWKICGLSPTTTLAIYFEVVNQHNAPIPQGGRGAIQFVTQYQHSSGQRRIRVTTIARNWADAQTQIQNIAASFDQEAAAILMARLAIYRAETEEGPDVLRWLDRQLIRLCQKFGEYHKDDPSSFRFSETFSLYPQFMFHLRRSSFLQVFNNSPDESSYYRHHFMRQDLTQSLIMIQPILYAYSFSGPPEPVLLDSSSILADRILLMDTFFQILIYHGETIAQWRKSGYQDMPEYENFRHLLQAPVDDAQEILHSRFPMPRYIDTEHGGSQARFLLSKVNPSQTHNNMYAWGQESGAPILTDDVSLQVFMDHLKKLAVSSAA
Sequence of UniProt P49756 (P49756 whole entry, looked up): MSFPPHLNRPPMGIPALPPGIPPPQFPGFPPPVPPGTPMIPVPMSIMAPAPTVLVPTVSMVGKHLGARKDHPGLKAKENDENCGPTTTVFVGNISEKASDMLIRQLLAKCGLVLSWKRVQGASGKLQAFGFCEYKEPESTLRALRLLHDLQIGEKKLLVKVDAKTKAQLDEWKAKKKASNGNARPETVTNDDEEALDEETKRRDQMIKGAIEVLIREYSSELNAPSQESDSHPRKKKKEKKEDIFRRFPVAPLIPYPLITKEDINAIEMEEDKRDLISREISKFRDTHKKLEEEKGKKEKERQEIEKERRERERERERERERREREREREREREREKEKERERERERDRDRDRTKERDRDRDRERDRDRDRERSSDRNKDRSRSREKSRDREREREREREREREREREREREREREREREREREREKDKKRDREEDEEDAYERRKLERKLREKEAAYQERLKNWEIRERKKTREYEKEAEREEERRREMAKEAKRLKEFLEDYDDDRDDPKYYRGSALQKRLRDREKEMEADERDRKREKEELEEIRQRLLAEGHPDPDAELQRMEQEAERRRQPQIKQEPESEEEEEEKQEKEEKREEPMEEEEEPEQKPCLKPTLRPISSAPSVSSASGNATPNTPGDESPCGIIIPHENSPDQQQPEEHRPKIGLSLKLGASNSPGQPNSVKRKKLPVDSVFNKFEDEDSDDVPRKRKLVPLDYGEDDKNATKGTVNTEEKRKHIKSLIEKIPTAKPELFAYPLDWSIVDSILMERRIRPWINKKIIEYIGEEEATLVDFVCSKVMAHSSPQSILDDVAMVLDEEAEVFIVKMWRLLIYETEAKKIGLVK
Sequence of UniProt Q8NBJ9 (Q8NBJ9 whole entry, looked up): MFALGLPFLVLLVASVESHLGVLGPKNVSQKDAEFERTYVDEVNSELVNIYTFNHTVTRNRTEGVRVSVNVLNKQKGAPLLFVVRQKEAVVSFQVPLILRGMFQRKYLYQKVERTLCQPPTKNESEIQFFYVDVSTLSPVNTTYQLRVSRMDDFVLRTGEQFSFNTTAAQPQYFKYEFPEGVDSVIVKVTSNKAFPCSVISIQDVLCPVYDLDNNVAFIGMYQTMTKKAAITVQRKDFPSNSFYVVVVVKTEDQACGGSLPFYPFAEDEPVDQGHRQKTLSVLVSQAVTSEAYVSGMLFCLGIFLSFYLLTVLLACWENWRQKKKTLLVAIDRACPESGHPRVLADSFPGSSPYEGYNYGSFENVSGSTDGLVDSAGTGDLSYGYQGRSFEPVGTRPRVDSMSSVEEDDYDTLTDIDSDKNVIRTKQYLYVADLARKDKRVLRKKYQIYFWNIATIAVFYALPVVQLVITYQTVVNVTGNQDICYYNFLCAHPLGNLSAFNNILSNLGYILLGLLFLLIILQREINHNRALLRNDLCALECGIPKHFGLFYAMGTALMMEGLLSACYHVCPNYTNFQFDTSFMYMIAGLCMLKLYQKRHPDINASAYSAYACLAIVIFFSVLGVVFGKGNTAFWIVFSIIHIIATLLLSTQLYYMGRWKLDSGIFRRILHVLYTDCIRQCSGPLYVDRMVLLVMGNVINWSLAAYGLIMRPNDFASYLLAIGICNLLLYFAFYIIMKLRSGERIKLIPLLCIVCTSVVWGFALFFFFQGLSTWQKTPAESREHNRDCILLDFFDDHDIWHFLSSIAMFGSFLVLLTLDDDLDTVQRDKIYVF
Sequence of UniProt P63208 (P63208 whole entry, looked up): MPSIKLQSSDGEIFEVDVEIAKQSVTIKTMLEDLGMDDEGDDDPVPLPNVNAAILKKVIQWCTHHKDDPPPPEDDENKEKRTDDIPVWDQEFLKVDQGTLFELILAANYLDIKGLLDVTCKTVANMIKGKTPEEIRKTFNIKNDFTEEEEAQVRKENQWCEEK
Sequence of UniProt Q9UKL0 (Q9UKL0 whole entry, looked up): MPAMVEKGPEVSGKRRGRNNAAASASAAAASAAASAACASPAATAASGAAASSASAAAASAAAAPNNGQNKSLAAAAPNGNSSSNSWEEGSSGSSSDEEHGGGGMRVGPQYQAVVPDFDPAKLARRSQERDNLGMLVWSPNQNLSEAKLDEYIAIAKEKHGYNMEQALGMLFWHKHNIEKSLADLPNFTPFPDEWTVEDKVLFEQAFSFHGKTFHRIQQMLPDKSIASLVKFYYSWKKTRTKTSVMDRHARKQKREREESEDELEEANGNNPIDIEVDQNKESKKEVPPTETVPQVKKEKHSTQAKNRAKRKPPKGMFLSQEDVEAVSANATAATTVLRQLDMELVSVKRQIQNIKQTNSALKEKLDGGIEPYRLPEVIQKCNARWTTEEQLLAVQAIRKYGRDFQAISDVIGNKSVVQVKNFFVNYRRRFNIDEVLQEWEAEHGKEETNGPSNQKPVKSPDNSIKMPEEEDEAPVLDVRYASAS

log2 fold change, inactive:
SEC23A (UniProt Q15436) -0.123
SCAF8 isoform 2 (UniProt Q9UPN6) 0.071
RIPK1 (UniProt Q13546) 0.041
RBM25 (UniProt P49756) 0.074
RAC3 (UniProt P60763) -0.149
SIDT2 isoform 2 (UniProt Q8NBJ9) 0.069
RCOR1 (UniProt Q9UKL0) -0.033
SKP1 (UniProt P63208) -0.035
SEC31A (UniProt O94979) 0.018
RPS9 (UniProt P46781) 0.088
RSL1D1 (UniProt O76021) 0.155

What follows are targets tested with CN(C)CC(=O)Nc1ccc2[nH]c(=O)c3ccccc3c2c1 in the same assay as above.
Procedure, shortened: as §1

log2 fold change, inactive:
RBM22 (UniProt Q9NW64) -0.058
RUFY1 (UniProt Q96T51) 0.033
RARS (UniProt P54136) 0.013
RHEB (UniProt Q15382) 0.016
RALA (UniProt P11233) -0.029
SDHAF2 (UniProt Q9NX18) -0.004
ROCK2 (UniProt O75116) 0.007
RPS18 (UniProt P62269) -0.036
RPS20 isoform 2 (UniProt P60866) -0.03
RBM12 (UniProt Q9NTZ6) 0.053
RPS6KA2 isoform 2 (UniProt Q15349) 0.025
SEH1L isoform 1 (UniProt Q96EE3) -0.013
SCAF11 (UniProt Q99590) -0.142
SLC12A9 (UniProt Q9BXP2) -0.02
RNF14 (UniProt Q9UBS8) -0.019
RARS2 (UniProt Q5T160) 0.026
SDHC (UniProt Q99643) 0.264
RBM17 (UniProt Q96I25) 0.048
RPS6KA1 isoform 2 (UniProt Q15418) 0.026
RB1CC1 (UniProt Q8TDY2) -0.077
RECQL (UniProt P46063) 0.016
SHROOM2 (UniProt Q13796) -0.021
SLBP (UniProt Q14493) -0.003
SEC23A (UniProt Q15436) 0.052
SCAF8 isoform 2 (UniProt Q9UPN6) 0.1
RIPK1 (UniProt Q13546) 0.08
RBM25 (UniProt P49756) 0.041
RAC3 (UniProt P60763) 0
SIDT2 isoform 2 (UniProt Q8NBJ9) -0.041
RCOR1 (UniProt Q9UKL0) 0.006
SKP1 (UniProt P63208) -0.019
SEC31A (UniProt O94979) 0.046
RPS9 (UniProt P46781) -0.095
RSL1D1 (UniProt O76021) -0.214
